Here are results for 40 molecules from PubChem BioAssay (NCI).

Where “and” joins values, the source holds several entries; their conditions need not be identical. Equal entries are not always repeated. This is part of a sample that, as a whole, favours compounds with a hit. Of some 83,000 tested, about 20% had one in any assay.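 How to read the values: 0–100, growth inhibition (40 = 60% inhibited); 0, no net growth; -100 to 0, cell death (-40 = 40% of starting cells died; -100 = all dead).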 Calls of active or inactive are those of the source. The calls were made as follows: active = growth percent below 10; inactive = the rest.

In the assay the test system is HL-60(TB) leukemia. Description: NCI-60 one-dose screen, 48 h (100 = growth as untreated, 0 = no growth, -100 = all killed). The following applies: 10 µM unless noted.
Regarding `COc1ccc(-c2noc(N)c2-c2cc(OC)c3c(c2)OCO3)cc1`, the growth was -29.4% (active). Take `CCC1=C[C@]2(C3CC(=O)N(c4ccccc4)C3=O)CC(C(C)(C)C)C[C@@H]2[C@@H]2C(=O)N(c3ccccc3)C(=O)[C@H]12` (stereo not given in full): the growth was 84.1% (inactive). Turning to `CC(C)(C)OC[C@@H]1N=C(c2ccc(Br)cc2)Nc2nc3ccccn3c2C1=O`, the growth is 33.1% (inactive). In the case of `O=c1cc(-c2ccccc2)oc2cc(OCc3cn(Cc4ccc(F)cc4)nn3)cc(OCc3cn(Cc4ccc(F)cc4)nn3)c12` it was 98% (inactive); in that of `O=C(c1ccccc1)c1ccc(Oc2ccc([N+](=O)[O-])cc2[N+](=O)[O-])cc1`, 43.6% (inactive); in that of `CCOc1ccc(NC2=C(Cl)C(=O)c3ccccc3C2=O)cc1`, 32% (inactive).

`CSc1oc(C)nc1[P+](c1ccccc1)(c1ccccc1)c1ccccc1`: the growth is 46.5% (inactive). As for `CCOC(=O)c1c(NC(=O)c2ccc(C(C)C)cc2)sc2c(CN(C)C)c(O)ccc12`, the growth is -34.8% (active). On to `O=C1C=CC2(NN=C(c3ccccc3)N2c2ccccc2)c2cccc(O)c21` (stereo not given), for which the growth was 29.8% (inactive).

Consider `CC[C@]1(O)C[C@@H]2CN(Cc3c([nH]c4ccccc34)[C@@](C(=O)OC)(c3cc4c(cc3OC)N(C)[C@H]3[C@@](O)(C(=O)OC)[C@H](OC(C)=O)[C@]5(CC)[C@@H]6C[C@@H]6CN6CC[C@]43[C@@H]65)C2)C1`, for which the growth is -36.5% (active). With `C[C@@H](c1ccc2c(c1)[nH]c1ccc(Cl)cc12)c1nc2ccccc2[nH]1`, the growth was 91.3% (inactive).

On to `COc1ccc(N)c(S)c1`, for which the growth was 93.4% (inactive). In the case of `CCN(CC)CCC(=O)c1cccc2ccccc12`, the growth is 102% (inactive). With `COc1ccc(CNC(=O)COc2ccc(/C=N/Nc3nc4ccccc4s3)cc2)cc1`, the growth was 105% (inactive). For the molecule `C#CC(=O)Nc1cccc2c1cc(C)n2-c1nc2c(c(NCc3ccccc3)n1)CCCC2`, the growth is -40.1% (active). `Cc1cc(=O)oc2c1ccc1oc(C#N)c(C)c12`: the growth was 107% (inactive). In the case of `COC(=O)[C@]12CC[C@@H](C)[C@H](C)[C@@H]1C1=CC[C@@H]3[C@@]4(C)C(c5cnco5)=C[C@@](C)(CO)C4=CC[C@@]3(C)[C@]1(C)CC2` it was 21.9% (inactive); in that of `O=C(Nc1ccc(Br)cc1F)c1cc(F)ccc1O`, -19.7% (active); in that of `Cc1cc(C)c(N2C(=O)CC(Sc3ccccc3N)C2=O)c(C)c1` (stereo not given), 68.8% (inactive).

For `CCCCn1cnc2c(Sc3c([N+](=O)[O-])ncn3C)nc(N)nc21`, the growth is 54.3% (inactive). With `O=C(Nc1ncc(Cc2ccc(Cl)c(C(F)(F)F)c2)s1)c1ccc2nnsc2c1`, the growth is 42.5% (inactive). With `Cc1ccc2c(c1)-c1cc(C)nn1-c1ccc(C#N)cc1O2`, the growth was 69.2% (inactive).

Consider `CCCCC1CCCCN1C(=O)OCC` (stereo not given), for which the growth is 128% (inactive).

Regarding `COc1cc(-c2cc(=O)oc3cc(O)ccc23)c(OC)c2c1OCO2`, the growth is 103% (inactive). In the case of `CCC(C)NC(=O)c1ccccc1C` (stereo not given) it was 111% (inactive). For `CCCCCCCCCCCCCCCCCCOP(=O)([O-])OC1CC[N+](C)(C)CC1`, the growth was -22.6% (active) and -37.1% (active). Take `Clc1ccc(Sc2cnc(-c3ccccc3)o2)cc1`: the growth is 99.5% (inactive). In the case of `O=C1Nc2ccc(I)cc2C1=O`, the growth is 111% (inactive).

`CCOC(=O)c1csc(N)n1`: the growth was 95.1% (inactive) and 98.1% (inactive). Consider `COc1ccc(/C=N\Nc2ccc([N+](=O)[O-])cn2)cc1OC`, for which the growth is 100% (inactive).

Regarding `O=C(Cc1ccccc1)c1ccc(Cl)cc1`, the growth is 111% (inactive). Consider `CCN1C(=O)N(CC)C2C1NN=c1s/c(=C\c3cccnc3)c(=O)n12` (stereo not given), for which the growth was -27.5% (active). In the case of `CC(C)N1CN2C(=S)NC3C2N(C1)C(=S)N3C` (stereo not given) it was 100% (inactive); in that of `N#Cc1c(-c2ccccc2)nc(SCC2CO2)nc1N1CCOCC1` (stereo not given), 63.7% (inactive). In the case of `CCCCCCCCn1ccc2cc(NC(=O)CN3CCN(c4nc(C)cc(Cl)n4)CC3)ccc21` it was 91.1% (inactive); in that of `Nc1ncncc1-c1ccc(F)cc1`, 103% (inactive).

For `O=C1Nc2ccccc2[C@]12CC(c1ccccc1)=NN2`, the growth is -15.8% (active). On to `Cc1ccc(S(=O)c2ccc([N+](=O)[O-])c3nonc23)cc1` (stereo not given), for which the growth is 33.2% (inactive). Take `Cc1[nH]n(C(=O)c2ccncc2)c(=O)c1N=Nc1ccc(F)c(Cl)c1`: the growth is 36.5% (inactive). Regarding `CN1CCN(Cc2ccc(NC(=O)c3ccc(C#N)c(C#Cc4cnc(N)c5ncccc45)c3)cc2C(F)(F)F)CC1`, the growth was 60.8% (inactive).
